# Test results from PubChem BioAssay (NCI).
# Compounds without any hit were thinned out: in the full panel of roughly 83,000, 20% have a hit.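 Assay: single dose, 48 h. Readout: percent growth (0 = no net growth; negative = cell death). Active: <10.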 Active and inactive are the calls of the source.
# Tested on: M14 melanoma
# Experiment: NCI-60 one-dose screen, 48 h (100 = growth as untreated, 0 = no growth, -100 = all killed)
# Settings: 10 µM unless noted
row,Structure (SMILES),growth
1,O=C(COc1cccc(/C=C2\COc3ccc(Cl)cc3C2=O)c1)c1ccc(Cl)cc1,82.4% (inactive)
2,Cc1cc(Nc2ccc(C)c(Cl)c2)n2nc(C(F)(F)F)nc2n1,51.7% (inactive)
3,CN(C)c1ccc(NC(=O)c2ccc(/C=C/C(=O)c3ncc[nH]3)cc2)cc1,67.8% (inactive)
4,O=[N+]([O-])c1ccccc1/C=N\NC(=S)N/N=C/c1ccccc1[N+](=O)[O-],37.6% (inactive)
5,O=C(Oc1cccnc1)c1ccsc1Nc1ccnc(C(F)(F)F)c1,81.6% (inactive)
6,OC(c1cc2cc(Cl)c(Cl)cc2c2cc(C(F)(F)F)ccc12)C1CCCCN1 (stereo not drawn),-80.9% (active)
7,COc1ccc(-c2cc(-c3ccc(Nc4ccnc5cc(Cl)ccc45)cc3)nc(N3CCOCC3)n2)cc1,12.9% (inactive)
8,C=C1C(=O)O[C@H]2[C@H]1CC/C(COC(=O)NCCc1ccc(OC)c(OC)c1)=C\CC[C@@]1(C)O[C@@H]21,65.7% (inactive)
9,O=[N+]([O-])c1ccc2c(c1)Cc1cc(F)ccc1-2,110% (inactive)
10,CN1CCN(c2nc(NCCCNc3ccnc4cc(Cl)ccc34)c3ccccc3n2)CC1,-85.6% (active)
11,Clc1ccc2c(NCCCCNc3nc(N4CCCCC4)nc4ccccc34)ccnc2c1,-84.6% (active)
12,NC(=NC1C2CC3CC(C2)CC1C3)Nc1ccc(I)cc1 (stereo not drawn),2.98% (active)
13,CCOc1nc(-c2ccccc2)cc2c(O)c(C(=O)O)[nH]c(=O)c12,102% (inactive)
14,COc1ccc(Nc2cc(C)nc(N3CCN(c4ccnc5cc(Cl)ccc45)CC3)n2)cc1,27.3% (inactive)
15,Cc1cc(N2CCN(c3ccnc4cc(Cl)ccc34)CC2)nc(N2CCOCC2)n1,87.2% (inactive)
16,N#Cc1c(N)n(CCNC(=O)c2ccccc2)c2nc3ccccc3nc12,112% (inactive)
17,COc1ccc(CN2c3ccccc3Sc3ccccc32)c(C(F)(F)F)c1,7.59% (active)
18,CCc1c(Nc2ccccc2C)nc(N)[nH]c1=O,106% (inactive)
19,CC(=O)c1cc2c(N)c(C(=O)Nc3ccccc3)sc2nc1C,43.5% (inactive)

row,Structure (SMILES),growth
1,CCCCC/C(C=C(C#N)C#N)=C/c1ccccc1,73% (inactive)
2,OCCNc1nccc(N2CCN(c3ccnc4cc(Cl)ccc34)CC2)n1,68.7% (inactive)
3,Cc1cc(N2CCSCC2)nc(NC2CCCC(Nc3ccnc4cc(Cl)ccc34)C2)n1 (stereo not drawn),-88.5% (active)
4,COc1ccc(Nc2c3c4c(cccc4[nH]c2=O)C(=O)c2ccccc2-3)cc1,11.7% (inactive)
5,O=C1/C(=C/c2ccccc2O)N=C2SCCCN12,102% (inactive)
6,COc1cc2c(cc1O)CC[C@@H]1[C@@H]2CC[C@]2(C)[C@@H](OCCCN(C)C)CC[C@@H]12,-78.8% (active)
7,O=C(Cn1cccc(Nc2ccccc2)c1=O)Nc1ccccc1,102% (inactive)
8,Cc1cc(N2CCN(c3ccnc4cc(Cl)ccc34)CC2)nc(NC2CCCCC2)n1,-45.1% (active)
9,CSc1ccc(SC2c3ccc(C)cc3Oc3nc(N)c(C#N)c(N)c32)cc1 (stereo not drawn),-81.6% (active)
10,O=c1ccccc(-c2ccc(-c3ccco3)cc2)c1O,-2.99% (active)
11,O=C(COc1ccc(/C=C2\CSc3ccccc3C2=O)cc1)Nc1nccs1,89.6% (inactive)
12,CN(C)CCCNc1c2ccccc2nc2ccccc12,98% (inactive)
13,O=C(Cc1ccc(/C=C/C(=O)c2ncc[nH]2)cc1)Nc1ccccc1,73.6% (inactive)
14,CC/C=C\C/C=C\C[C@H]1C/C=C2/C(=O)C=C[C@@H]2C/C=C\CCC(=O)O1,7.48% (active)
15,COc1cccc(-c2nc(SCC(=O)Nc3ccc(C(=O)/C=C/c4ccc(OC)c(OC)c4)cc3)[nH]c(=O)c2C#N)c1,100% (inactive)
16,Cc1cc(N2CCN(C)CC2)nc(NC2CCCC(Nc3ccnc4cc(Cl)ccc34)C2)n1 (stereo not drawn),-86.4% (active)
17,Clc1ccc2nc3nc4ccc[nH]c4cc3c2c1,106% (inactive)
18,COc1ccc2c(c1)C(=O)/C(=C/c1ccccn1)CC2,85.4% (inactive)
19,COc1ccc(C2Nc3c(c(C(C)(C)C)nn3-c3ccccc3)C(=O)CS2)cc1 (stereo not drawn),112% (inactive)
